# Assay results from the supplement of paper PMC10849652.
# Targets with a hit are over-represented here; the source holds about 8,800 in all. About 0.5% of all pairs of compound and target were hits. Unmarked numbers belong to inactive results.
# Compound: C1=CC=C(C=C1)[C@H](COC2=CC3=C(C=C2)NC(=O)N3)NC(=O)C4=CC=CN(C4=O)CC5=CC(=C(C=C5)F)F
# Test: log2 fold change, soluble protein after heating vs DMSO (PISA); higher = thermal stabilisation; K562 lysate, 10 uM; active = over 0.2 and 3.5 SD of the protein, either way, in both replicates (recomputed)
# Procedure, shortened: (§1)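 K562 pellets were dounce-homogenised in PBS pH 7.4 containing 1 mM MgCl2, and the crude extract, at 1 mg/mL protein, was exposed to 10 μM compound for 30 min. Aliquots were heated for 3 min across 48°C-58°C, pooled, brought to 0.5% NP-40 at 4°C and spun at 21,000xg for 90 min, with the supernatant taken as soluble protein. TMTpro 16plex LC-MS/MS with equalised channel sums quantified that protein. Values are log-two fold changes in thermal stability relative to solvent controls, taken from duplicates.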
# Sequence of UniProt P22692 (P22692 whole entry, looked up): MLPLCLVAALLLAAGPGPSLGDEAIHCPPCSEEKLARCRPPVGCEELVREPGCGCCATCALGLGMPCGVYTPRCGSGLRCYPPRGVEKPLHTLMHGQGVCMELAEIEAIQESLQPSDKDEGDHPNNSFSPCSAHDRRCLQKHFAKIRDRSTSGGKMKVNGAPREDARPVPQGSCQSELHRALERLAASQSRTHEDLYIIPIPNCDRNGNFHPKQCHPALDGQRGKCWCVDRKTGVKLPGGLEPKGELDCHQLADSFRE
# Sequence of UniProt Q14103 (Q14103 whole entry, looked up): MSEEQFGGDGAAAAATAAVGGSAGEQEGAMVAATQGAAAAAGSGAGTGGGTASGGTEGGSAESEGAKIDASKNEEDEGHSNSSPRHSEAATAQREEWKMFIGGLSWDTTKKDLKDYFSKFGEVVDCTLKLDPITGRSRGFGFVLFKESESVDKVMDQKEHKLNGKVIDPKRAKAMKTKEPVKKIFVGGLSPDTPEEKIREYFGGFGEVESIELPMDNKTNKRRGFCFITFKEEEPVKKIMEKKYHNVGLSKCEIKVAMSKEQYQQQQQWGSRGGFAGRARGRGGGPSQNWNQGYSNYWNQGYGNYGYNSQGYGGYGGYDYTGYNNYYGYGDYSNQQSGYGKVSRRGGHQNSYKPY
# Sequence of UniProt P16278 (P16278 whole entry, looked up): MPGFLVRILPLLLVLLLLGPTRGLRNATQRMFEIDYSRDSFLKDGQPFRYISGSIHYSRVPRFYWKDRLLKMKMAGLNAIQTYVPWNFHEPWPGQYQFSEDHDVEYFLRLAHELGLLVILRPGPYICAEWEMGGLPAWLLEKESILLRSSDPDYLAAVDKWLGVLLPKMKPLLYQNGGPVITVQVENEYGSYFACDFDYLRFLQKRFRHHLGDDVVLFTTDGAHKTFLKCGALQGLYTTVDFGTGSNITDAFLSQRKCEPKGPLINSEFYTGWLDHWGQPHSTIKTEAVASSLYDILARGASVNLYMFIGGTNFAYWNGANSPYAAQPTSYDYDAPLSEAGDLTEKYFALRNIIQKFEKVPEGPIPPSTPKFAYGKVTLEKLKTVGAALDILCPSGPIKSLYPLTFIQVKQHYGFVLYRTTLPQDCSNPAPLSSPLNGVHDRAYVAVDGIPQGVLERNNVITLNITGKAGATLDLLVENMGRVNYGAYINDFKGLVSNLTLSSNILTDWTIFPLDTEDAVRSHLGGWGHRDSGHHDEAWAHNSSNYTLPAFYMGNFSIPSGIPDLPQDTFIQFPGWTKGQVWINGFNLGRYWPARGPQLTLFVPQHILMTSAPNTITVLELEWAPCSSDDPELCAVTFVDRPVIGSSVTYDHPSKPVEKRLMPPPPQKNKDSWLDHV
# Sequence of UniProt O00425 (O00425 whole entry, looked up): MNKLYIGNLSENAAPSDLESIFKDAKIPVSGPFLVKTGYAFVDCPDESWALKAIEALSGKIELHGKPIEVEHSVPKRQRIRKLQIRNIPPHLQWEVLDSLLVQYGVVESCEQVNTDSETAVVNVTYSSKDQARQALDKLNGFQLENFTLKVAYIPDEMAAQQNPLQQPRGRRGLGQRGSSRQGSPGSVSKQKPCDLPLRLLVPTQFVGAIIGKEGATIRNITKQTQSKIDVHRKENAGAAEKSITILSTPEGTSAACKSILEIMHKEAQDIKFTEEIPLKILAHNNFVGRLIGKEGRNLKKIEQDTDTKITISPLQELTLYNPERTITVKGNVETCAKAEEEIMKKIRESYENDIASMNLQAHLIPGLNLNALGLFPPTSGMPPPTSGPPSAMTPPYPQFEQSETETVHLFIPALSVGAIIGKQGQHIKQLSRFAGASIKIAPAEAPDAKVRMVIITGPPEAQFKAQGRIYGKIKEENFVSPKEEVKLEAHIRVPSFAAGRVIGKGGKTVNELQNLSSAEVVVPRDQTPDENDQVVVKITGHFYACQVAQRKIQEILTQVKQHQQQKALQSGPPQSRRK
# Sequence of UniProt Q8TF64 (Q8TF64 whole entry, looked up): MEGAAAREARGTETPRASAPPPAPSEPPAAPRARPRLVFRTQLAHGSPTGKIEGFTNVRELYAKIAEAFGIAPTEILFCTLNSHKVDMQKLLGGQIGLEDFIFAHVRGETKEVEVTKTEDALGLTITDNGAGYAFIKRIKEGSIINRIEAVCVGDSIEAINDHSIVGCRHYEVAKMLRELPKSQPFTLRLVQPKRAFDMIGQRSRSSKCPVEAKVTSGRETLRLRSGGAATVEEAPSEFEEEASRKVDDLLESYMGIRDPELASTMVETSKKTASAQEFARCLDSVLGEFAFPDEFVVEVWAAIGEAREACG
# Sequence of UniProt Q9HAV0 (Q9HAV0 whole entry, looked up): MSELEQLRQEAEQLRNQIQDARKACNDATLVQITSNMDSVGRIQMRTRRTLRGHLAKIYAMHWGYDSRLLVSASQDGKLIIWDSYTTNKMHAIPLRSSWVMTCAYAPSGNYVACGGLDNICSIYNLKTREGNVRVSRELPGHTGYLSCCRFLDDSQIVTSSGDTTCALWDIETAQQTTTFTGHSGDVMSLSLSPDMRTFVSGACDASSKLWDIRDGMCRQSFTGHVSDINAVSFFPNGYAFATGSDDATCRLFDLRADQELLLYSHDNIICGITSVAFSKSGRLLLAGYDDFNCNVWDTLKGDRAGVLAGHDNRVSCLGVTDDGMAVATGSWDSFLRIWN
# Sequence of UniProt Q9Y2X7 (Q9Y2X7 whole entry, looked up): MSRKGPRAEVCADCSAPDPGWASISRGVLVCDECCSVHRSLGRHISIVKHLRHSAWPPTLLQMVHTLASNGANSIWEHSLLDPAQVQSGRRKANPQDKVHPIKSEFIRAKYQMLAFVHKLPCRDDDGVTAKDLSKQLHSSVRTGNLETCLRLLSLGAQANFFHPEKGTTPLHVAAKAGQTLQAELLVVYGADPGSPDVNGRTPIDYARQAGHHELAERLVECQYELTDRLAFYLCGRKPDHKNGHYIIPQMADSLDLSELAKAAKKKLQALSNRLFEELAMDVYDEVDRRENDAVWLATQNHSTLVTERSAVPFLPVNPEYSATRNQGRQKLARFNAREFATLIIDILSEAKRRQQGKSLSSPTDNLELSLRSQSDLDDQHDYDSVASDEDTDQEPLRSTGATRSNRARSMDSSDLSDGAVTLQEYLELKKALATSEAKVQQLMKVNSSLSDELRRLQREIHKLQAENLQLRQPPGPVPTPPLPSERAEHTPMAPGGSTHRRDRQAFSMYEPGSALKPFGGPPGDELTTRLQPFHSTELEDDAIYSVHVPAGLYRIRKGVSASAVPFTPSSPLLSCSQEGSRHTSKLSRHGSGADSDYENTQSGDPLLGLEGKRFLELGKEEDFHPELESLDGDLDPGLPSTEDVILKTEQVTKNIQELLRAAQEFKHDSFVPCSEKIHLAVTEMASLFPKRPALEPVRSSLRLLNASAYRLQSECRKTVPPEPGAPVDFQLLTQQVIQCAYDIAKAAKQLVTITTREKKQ
# Sequence of UniProt Q9Y4H2 (Q9Y4H2 whole entry, looked up): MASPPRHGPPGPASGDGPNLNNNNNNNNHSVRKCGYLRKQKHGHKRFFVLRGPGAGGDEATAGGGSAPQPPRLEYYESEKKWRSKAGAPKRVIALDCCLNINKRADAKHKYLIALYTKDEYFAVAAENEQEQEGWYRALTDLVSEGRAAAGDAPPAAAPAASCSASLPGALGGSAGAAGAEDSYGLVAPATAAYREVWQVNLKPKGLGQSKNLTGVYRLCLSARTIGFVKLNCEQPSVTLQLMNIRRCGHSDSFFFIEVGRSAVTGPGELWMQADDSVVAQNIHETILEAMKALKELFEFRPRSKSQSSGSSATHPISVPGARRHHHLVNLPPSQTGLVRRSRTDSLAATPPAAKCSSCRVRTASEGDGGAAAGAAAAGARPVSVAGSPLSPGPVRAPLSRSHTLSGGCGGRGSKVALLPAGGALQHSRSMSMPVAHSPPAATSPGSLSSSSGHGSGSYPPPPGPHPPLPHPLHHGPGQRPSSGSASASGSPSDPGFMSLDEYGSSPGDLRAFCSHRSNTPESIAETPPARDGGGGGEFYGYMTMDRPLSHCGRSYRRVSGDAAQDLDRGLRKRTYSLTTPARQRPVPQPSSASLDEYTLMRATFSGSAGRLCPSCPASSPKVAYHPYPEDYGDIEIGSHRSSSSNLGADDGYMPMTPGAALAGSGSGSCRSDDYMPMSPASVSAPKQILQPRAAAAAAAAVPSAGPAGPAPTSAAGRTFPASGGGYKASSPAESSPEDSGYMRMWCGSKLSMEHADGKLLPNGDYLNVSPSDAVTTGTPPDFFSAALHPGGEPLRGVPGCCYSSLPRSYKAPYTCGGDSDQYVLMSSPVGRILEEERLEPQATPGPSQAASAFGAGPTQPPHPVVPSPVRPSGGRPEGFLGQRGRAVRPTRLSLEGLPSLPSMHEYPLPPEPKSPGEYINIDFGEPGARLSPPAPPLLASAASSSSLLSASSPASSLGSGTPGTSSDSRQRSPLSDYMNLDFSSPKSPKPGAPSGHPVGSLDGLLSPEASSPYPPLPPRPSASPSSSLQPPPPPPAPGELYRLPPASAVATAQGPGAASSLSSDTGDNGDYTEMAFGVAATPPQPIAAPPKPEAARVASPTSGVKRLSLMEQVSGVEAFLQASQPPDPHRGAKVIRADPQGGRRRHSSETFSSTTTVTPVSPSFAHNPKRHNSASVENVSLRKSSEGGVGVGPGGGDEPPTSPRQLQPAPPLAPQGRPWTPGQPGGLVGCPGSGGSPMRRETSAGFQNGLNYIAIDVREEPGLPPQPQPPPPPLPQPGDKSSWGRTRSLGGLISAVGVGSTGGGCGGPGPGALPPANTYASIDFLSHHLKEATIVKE
# Sequence of UniProt Q01628 (Q01628 whole entry, looked up): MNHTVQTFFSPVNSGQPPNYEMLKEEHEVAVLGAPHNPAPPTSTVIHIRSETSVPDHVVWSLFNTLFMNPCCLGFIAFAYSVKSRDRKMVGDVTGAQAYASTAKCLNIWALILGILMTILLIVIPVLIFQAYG
# Sequence of UniProt P17096 (P17096 whole entry, looked up): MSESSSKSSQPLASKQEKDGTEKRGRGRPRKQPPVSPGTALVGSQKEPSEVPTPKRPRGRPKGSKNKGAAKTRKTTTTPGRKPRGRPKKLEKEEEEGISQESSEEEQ
row,Target,log2 fold change
1,HAUS5 (UniProt O94927),0.043
2,GNB4 (UniProt Q9HAV0),0.162
3,ISL2 (UniProt Q96A47),0.038
4,IMPDH2 (UniProt H0Y4R1),-0.048
5,KDM1A (UniProt O60341),0.007
6,IGF2BP3 (UniProt O00425),-0.02
7,GIT1 (UniProt Q9Y2X7),0.013
8,HNRNPUL1 (UniProt M0R247),0.059
9,H3-3A (UniProt P84243),0.059
10,HAUS8 (UniProt Q9BT25),0.016
11,JAK3 (UniProt P52333),0.031
12,IGFBP4 (UniProt P22692),0.135
13,HOMER3 (UniProt Q9NSC5),0.072
14,IFITM3 (UniProt Q01628),-0.011
15,IRS2 (UniProt Q9Y4H2),-0.091
16,HEATR3 (UniProt Q7Z4Q2),-0.101
17,HSPA8 (UniProt E9PN89),0.003
18,GIPC3 (UniProt Q8TF64),-0.002
19,IRF2BPL (UniProt Q9H1B7),0.055
20,HSPBAP1 (UniProt Q96EW2),0.069
21,GLB1 (UniProt P16278),0.02
22,HNRNPD isoform 3 (UniProt Q14103),-0.087
23,"GYPA, A0A2R8Y7F9",-0.088

# Compound: CC1=C(SC2=C1C(=N[C@H](C3=NN=C(N32)C)CC(=O)N)C4=CC=C(C=C4)Cl)C
# Test: as above
# Procedure, shortened: as §1
row,Target,log2 fold change
1,HAUS5 (UniProt O94927),0.02
2,GNB4 (UniProt Q9HAV0),-0.074
3,ISL2 (UniProt Q96A47),0.058
4,IMPDH2 (UniProt H0Y4R1),0
5,KDM1A (UniProt O60341),-0.004
6,IGF2BP3 (UniProt O00425),0.005
7,GIT1 (UniProt Q9Y2X7),-0.008
8,HNRNPUL1 (UniProt M0R247),-0.014
9,H3-3A (UniProt P84243),0.016
10,HAUS8 (UniProt Q9BT25),-0.029
11,JAK3 (UniProt P52333),-0.051
12,IGFBP4 (UniProt P22692),-0.099
13,HOMER3 (UniProt Q9NSC5),-0.276
14,IFITM3 (UniProt Q01628),-0.078
15,IRS2 (UniProt Q9Y4H2),0.246
16,HEATR3 (UniProt Q7Z4Q2),0.022
17,HSPA8 (UniProt E9PN89),0.044
18,GIPC3 (UniProt Q8TF64),0.042
19,IRF2BPL (UniProt Q9H1B7),-0.057
20,HSPBAP1 (UniProt Q96EW2),-0.022
21,GLB1 (UniProt P16278),0.033
22,HNRNPD isoform 3 (UniProt Q14103),-0.145
23,"GYPA, A0A2R8Y7F9",-0.151

# Compound: CC1=C2C(=CC=C1)N=C(N(C2=O)C3=CC=CC=C3C)CN4C=NC5=C(N=CN=C54)N
# Test: as above
# Procedure, shortened: as §1
row,Target,log2 fold change
1,HAUS5 (UniProt O94927),0.003
2,IMPDH2 (UniProt H0Y4R1),-0.077
3,KDM1A (UniProt O60341),0.018
4,IGF2BP3 (UniProt O00425),0.009
5,KATNBL1 (UniProt Q9H079),-0.111
6,GTPBP6 (UniProt O43824),0.385
7,GORASP1 (UniProt Q9BQQ3),-0.049
8,ITGB1BP2 (UniProt Q9UKP3),0.116
9,GIT1 (UniProt Q9Y2X7),0.009
10,H3-3A (UniProt P84243),0.024
11,HAUS8 (UniProt Q9BT25),0
12,JAK3 (UniProt P52333),-0.129
13,IPP (UniProt Q9Y573),-0.009
14,IFITM3 (UniProt Q01628),-0.118
15,HECW2 (UniProt Q9P2P5),-0.048
16,HEATR3 (UniProt Q7Z4Q2),0.008
17,IRF2BPL (UniProt Q9H1B7),0
18,GPN2 (UniProt Q9H9Y4),0.07
19,HYDIN (UniProt Q4G0P3),-0.069
20,GLB1 (UniProt P16278),0.046
21,HNRNPD isoform 3 (UniProt Q14103),0
22,HNRNPM (UniProt M0R019),-0.116

# Compound: Cc1sc2c(c1C)C(c1ccc(Cl)cc1)=N[C@@H](CC(=O)OC(C)(C)C)c1nnc(C)n1-2
# Test: as above
# Procedure, shortened: as §1
row,Target,log2 fold change
1,HAUS5 (UniProt O94927),-0.055
2,GNB4 (UniProt Q9HAV0),0.031
3,ISL2 (UniProt Q96A47),-0.063
4,IMPDH2 (UniProt H0Y4R1),-0.018
5,KDM1A (UniProt O60341),0.009
6,ITPRIP (UniProt Q8IWB1),0.054
7,IGF2BP3 (UniProt O00425),0.035
8,KATNBL1 (UniProt Q9H079),-0.012
9,GTPBP6 (UniProt O43824),-0.439
10,GORASP1 (UniProt Q9BQQ3),-0.031
11,ITGB1BP2 (UniProt Q9UKP3),0.083
12,GPLD1 (UniProt P80108),0.209
13,GIT1 (UniProt Q9Y2X7),0.093
14,HAUS8 (UniProt Q9BT25),0.009
15,HMGA1 isoform 2 (UniProt P17096),0.055
16,IGFBP4 (UniProt P22692),-0.032
17,IPP (UniProt Q9Y573),-0.099
18,IFITM3 (UniProt Q01628),-0.088
19,HECW2 (UniProt Q9P2P5),-0.093
20,IRS2 (UniProt Q9Y4H2),-0.129
21,HEATR3 (UniProt Q7Z4Q2),-0.024
22,HSPA8 (UniProt E9PN89),-0.219
23,GIPC3 (UniProt Q8TF64),0.013
24,IRF2BPL (UniProt Q9H1B7),0.047
25,GPN2 (UniProt Q9H9Y4),0.057
26,HSPBAP1 (UniProt Q96EW2),0.065
27,HYDIN (UniProt Q4G0P3),-0.078
28,GLB1 (UniProt P16278),0.016
29,HNRNPD isoform 3 (UniProt Q14103),-0.096
30,ITPR2 (UniProt Q14571),-0.171
